The results in this text go back to PubChem BioAssay.

Molecules are shown by their SMILES. Potency and affinity values are given separately. A number with no mark means an inactive call. No rule for the calls is given here.

The experiment addresses Melanocortin receptor 4 (Homo sapiens) (UniProt P32245). Description: blockade of melanocortin 4 receptor signaling – cell-based, plate reader, cherry pick, counter-screen for LGR2 antagonist project, dose response (AID 743444). The conditions noted are these: MC4R-expressing cells, antagonist mode; series mostly up to 35 µM; activity change, negative = inhibition: at the top concentration. For orientation: A counterscreen serves to expose hits that act by an unwanted route or on another target.
`COc1cc(NC2CCCCC2O)c2nc(-c3ccc(Cl)cc3)ccc2c1` (stereo unspecified): the “activity change, negative = inhibition” value was 70.1%.
As to `CC(C)N(C(=O)COC(=O)c1ccccc1C(=O)c1ccc(Cl)c([N+](=O)[O-])c1)C(C)C`, the “activity change, negative = inhibition” value is 94.9%.
The result for `O=C(c1ccc(CSc2nc3ccncc3[nH]2)cc1)N1CCN(c2cccc(Cl)c2)CC1` reads 42.7%; that for `CCOC(=O)c1c(C)n(C)c2ccc(OCC(O)CNCCc3ccccc3)cc12` (stereo unspecified), 83.6%; that for `c1ccc(COc2cccc(-c3cc4nc(NCCCn5ccnc5)ccn4n3)c2)cc1`, -3.54%.
To `O=[N+]([O-])c1cc(S(=O)(=O)N2CCCCCC2)ccc1Cl` belongs 46.7%.
For `COC(=O)c1ccc(Nc2cc(C)nc3ccc(C)cc23)cc1`, the “activity change, negative = inhibition” value was 46.1%.
To `O=C(c1ccc2c(c1)OCCO2)C1CCN(S(=O)(=O)c2ccc(F)cc2)CC1` belongs 68.4%.
The result for `CNCc1ccccc1Sc1ccc(O)c(O)c1` reads 2.7%.
The result for `O=C(Cn1ncc(Cl)c(Cl)c1=O)N1CCOCC1` reads 12.2%; that for `CCCCOc1cc(NCc2ccccc2)c2ncn(C(C)C)c2c1`, 71.4%; that for `COc1cccc(C#Cc2ccc([C@@H]3[C@@H](CO)N(C(=O)C4CCC4)[C@H]3C#N)cc2)c1`, -28.4%.
As for `CC(C)(C)c1ccc(Cn2c(=O)cnc3ccccc32)cc1`, the “activity change, negative = inhibition” value is 112%.
To `COc1ccc(S(=O)(=O)N2CCOCC2)cc1NC(=O)COc1ccc(C)cc1` belongs 102%; to `COc1ccccc1N1CCN(C(=O)c2sc3nc(-c4ccc(F)cc4)cn3c2C)CC1`, -16.4%; to `CCCCn1nnnc1C(c1cc2ccccc2o1)N1CCN(c2ccncc2)CC1` (stereo unspecified), -24.1%.
To `COc1ccc(C(=O)CC(Sc2ccccc2N)c2ccc(OC)cc2)cc1` (stereo unspecified) belongs -30.1%; to `Cn1c(=O)c2cc(NC(=O)NCc3ccccc3)ccc2n1C/C=C/c1ccccc1`, -16.3%.
The result for `Oc1ccc(-c2csc(-c3cccnc3)n2)c(O)c1` reads 18.2%; that for `CC(=O)c1ccc(Nc2cc(C)nc3c(C)cc(C)cc23)cc1`, 33.5%; that for `COc1cc(/C=N/Nc2nc(C)nc3c2cnn3-c2ccccc2)ccc1O`, 25.4%.
As to `C[C@@H]1CN([C@H](C)CO)C(=O)Cc2cc(NC(=O)CCC(F)(F)F)ccc2O[C@@H]1CN(C)CC1CCCCC1`, the “activity change, negative = inhibition” value is 3.39%.
As for `O=C(Nc1ccc(N2CCN(C(=O)c3ccccc3)CC2)cc1)c1cc2ccccc2o1`, the “activity change, negative = inhibition” value is -16.1%.
The result for `Cc1cccc(Cn2ncc(Cl)c(Cl)c2=O)c1` reads 44.8%; that for `COc1ccccc1CN(C)C[C@@H]1OCc2cnnn2CCCC(=O)N([C@H](C)CO)C[C@H]1C`, 36.4%.
The result for `O=C(CSc1ncnc2[nH]ncc12)Nc1nc(-c2ccc(F)c(F)c2)cs1` reads 74.6%.
